# Measurements from PubChem BioAssay (NCATS).
# Inconclusive results are not listed. Activity calls are given as the source filed them. Unless noted, calls come from the whole dose curve; as a rule, active = well fitted curve in the direction sought with a large enough effect; inconclusive = small, poorly fitted or top-dose-only effect, or another doubt; inactive = no such curve, though single readings can be large; an effect the other way counts as inactive or inconclusive.
# Experiments:
# [1] = NCATS anti-infectives library activity on HEK293 viability as a counter-qHTS vs the C. elegans viability qHTS (AID 1745854); note: % is set by controls: 0 for no effect and ±100 for the full control effect
# In short: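 HEK293 cells, 1500 per well, exposed 24 hr at 37C in 5% CO2 to compounds in a 1:5 titration, up to 41.7 uM final. Viability read as CellTiter-Glo luminescence after 10 min at room temperature.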
# [2] = target: Nicotinamide N-methyltransferase (Homo sapiens) (UniProt P40261); assay: Confirmatory Screen for Target Class Profiling of Small Molecule Inhibitors of Methyltransferases (AID 1745852); settings: MTase-Glo luminescence, SAH detection, recombinant enzyme; measured here: NNMT max response; stronger effect = lower value
# Sequence of Nicotinamide N-methyltransferase (Homo sapiens) (P40261 whole entry, looked up): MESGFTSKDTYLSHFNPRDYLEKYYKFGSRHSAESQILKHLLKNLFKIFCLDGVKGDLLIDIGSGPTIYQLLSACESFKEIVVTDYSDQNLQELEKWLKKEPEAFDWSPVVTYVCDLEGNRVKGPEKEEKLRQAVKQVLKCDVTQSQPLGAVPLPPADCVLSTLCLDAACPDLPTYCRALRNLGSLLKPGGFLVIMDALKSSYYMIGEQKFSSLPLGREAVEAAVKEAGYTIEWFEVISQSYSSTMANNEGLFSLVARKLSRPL
# [3] = target: Phenylethanolamine N-methyltransferase (Homo sapiens) (UniProt P11086); assay: as above; settings: MTase-Glo luminescence, SAH detection, recombinant enzyme; measured here: PNMT max response; stronger effect = lower value
# Sequence of Phenylethanolamine N-methyltransferase (Homo sapiens) (P11086 whole entry, looked up): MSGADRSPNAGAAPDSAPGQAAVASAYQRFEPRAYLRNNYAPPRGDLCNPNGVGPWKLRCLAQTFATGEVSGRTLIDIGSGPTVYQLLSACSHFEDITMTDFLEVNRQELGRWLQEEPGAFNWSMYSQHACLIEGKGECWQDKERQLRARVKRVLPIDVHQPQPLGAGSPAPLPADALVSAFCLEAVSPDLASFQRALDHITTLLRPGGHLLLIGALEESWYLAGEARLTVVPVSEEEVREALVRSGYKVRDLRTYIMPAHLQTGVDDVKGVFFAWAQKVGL
# [4] = target: Metallo-beta-lactamase type 2 (Klebsiella pneumoniae) (UniProt C7C422); assay: qHTS to identify inhibitors of the New Delhi Metallo-beta-lactamase (NDM): assay validation screen against the NCATS LOPAC Collection (AID 1794843); note: series mostly up to about 38 µM; % is set by controls: 0 for no effect and ±100 for the full control effect
# Sequence of Metallo-beta-lactamase type 2 (Klebsiella pneumoniae) (C7C422 whole entry, looked up): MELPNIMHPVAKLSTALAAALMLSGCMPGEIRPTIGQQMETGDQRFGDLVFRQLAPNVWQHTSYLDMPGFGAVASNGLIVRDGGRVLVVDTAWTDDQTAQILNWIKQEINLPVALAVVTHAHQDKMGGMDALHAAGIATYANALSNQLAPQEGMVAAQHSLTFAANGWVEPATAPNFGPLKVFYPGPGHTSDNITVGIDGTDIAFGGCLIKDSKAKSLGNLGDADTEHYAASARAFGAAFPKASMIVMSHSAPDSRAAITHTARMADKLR
# In short: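 Absorbance at 485 nm from nitrocefin turnover (50 uM solution added), read at plateau, gives the read-out. Compounds in DMSO were incubated first with 2 nM final NDM-1 in pH 7.0 HEPES buffer containing 1 uM ZnSO4 and 0.01% Tween20.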
# [5] = NCATS anti-infectives library activity on the primary C. elegans qHTS viability assay (AID 1745855; calls by dose curve; note: potency is the fitted concentration of half-maximal effect)
# In short: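 Viability is taken from GFP fluorescence of PE254-GFP-FLuc C. elegans imaged by laser cytometry over 7 days. Ten L1 worms per well grow at 21 °C on TOP10 E. coli capsules with titrated compound; levamisole marks toxicity.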
# [6] = target: Nuclear receptor subfamily 1 group I member 3 (Homo sapiens) (UniProt Q14994); assay: Primary qHTS for agonist of constitutive androstane receptor (CAR) against the NCATS DSHEA and TCM libraries (AID 1794839); note: potency is the fitted concentration of half-maximal effect
# Sequence of Nuclear receptor subfamily 1 group I member 3 (Homo sapiens) (Q14994 whole entry, looked up): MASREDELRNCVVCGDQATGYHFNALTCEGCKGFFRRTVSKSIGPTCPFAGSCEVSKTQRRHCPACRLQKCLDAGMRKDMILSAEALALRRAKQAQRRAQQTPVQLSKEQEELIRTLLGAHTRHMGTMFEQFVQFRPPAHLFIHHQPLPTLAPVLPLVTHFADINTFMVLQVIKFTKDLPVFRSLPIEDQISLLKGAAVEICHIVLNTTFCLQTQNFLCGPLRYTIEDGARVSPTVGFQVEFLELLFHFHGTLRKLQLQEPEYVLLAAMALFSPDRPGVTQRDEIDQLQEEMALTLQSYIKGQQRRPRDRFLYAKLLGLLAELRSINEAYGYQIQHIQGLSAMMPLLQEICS
# In short: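 Cells stably carrying hCAR and a CYP2B6 reporter (HepG2 background) are seeded and allowed 5 h to adhere. Substances at multiple concentrations are added alongside 0.75 µM PK11195, and luciferase signal is measured after 24 h.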
smiles,measurement,setting,value
O=C(Nc1c(Cl)cncc1Cl)c1ccc(OC(F)F)c(OCC2CC2)c1,outcome,[1],inactive
C=CCc1ccc(O)c(-c2ccc(O)c(CC=C)c2)c1,outcome,[1],inactive
COc1cc(N2CCC(N3CCN(C)CC3)CC2)ccc1Nc1ncc(Cl)c(Nc2ccccc2S(=O)(=O)C(C)C)n1,activity,[2],-19%
same,activity,[3],-27.6%
CC1(C)CCC2=C(O1)c1ccccc1C(=O)C2=O,activity,[2],-22.7%
same,activity,[3],-16.1%
same,Potency,[4],inactive
CC(=O)N(C)C1(c2ccccc2)CCN(CCC[C@]2(c3ccc(Cl)c(Cl)c3)CCCN(C(=O)c3ccccc3)C2)CC1,activity,[2],-62.2%
same,activity,[3],-6.52%
NC(=O)[C@@H](CCC(F)(F)F)N(Cc1ccc(-c2ncon2)cc1F)S(=O)(=O)c1ccc(Cl)cc1,outcome,[1],inactive
same,Potency,[5],inactive
O=C(O)c1ccc(-c2c[nH]c3ncc(-c4ccccc4)cc23)cc1C1CCCC1,outcome,[1],inactive
Cn1c(N2CCCCS2(=O)=O)nc(C(=O)NCc2ccc(F)cc2)c(O)c1=O,outcome,[1],inactive
CC(C)=CC[C@@H](O)C1=CC(=O)c2c(O)ccc(O)c2C1=O,Potency,[5],16.3 µM (active)
CC1CCC(C(=O)N(c2cc(C#CC(C)(C)C)sc2C(=O)O)C2CCC(O)CC2)CC1 (stereo not drawn),outcome,[1],inactive
same,Potency,[5],inactive
COc1cc2ncnc(Nc3ccc(F)c(Cl)c3)c2cc1OCCCN1CCOCC1,activity,[2],-60.5%
same,activity,[3],-74.4%
NC(=O)c1cnc(-c2ccc(C3(N)CCC3)cc2)c(-c2ccccc2)c1,activity,[2],-51.4%
same,activity,[3],-17.2%
COc1ccc2c(Oc3ccc(NC(=O)c4c(C)n(CC(C)(C)O)n(-c5ccccc5)c4=O)cc3F)ccnc2c1,activity,[2],-7.85%
same,activity,[3],-1.86%
CC#CCn1c(N2CCC[C@@H](N)C2)nc2c1c(=O)n(Cc1nc(C)c3ccccc3n1)c(=O)n2C,outcome,[1],inactive
COc1cccc2c1CCCC2CCCN1CCN(C2CCCCC2)CC1 (stereo not drawn),Potency,[5],inactive
O=C(O)CCC1CCC(c2cc(F)ccc2F)(S(=O)(=O)c2ccc(Cl)cc2)CC1 (stereo not drawn),outcome,[1],inactive
COc1ccc(Cc2nccc3cc(OC)c(OC)cc23)cc1OC,activity,[2],-16.1%
same,activity,[3],-24.2%
same,Potency,[4],inactive
CC[C@]1(O)C[C@@H]2CN(CCc3c([nH]c4ccccc34)[C@@](C(=O)OC)(c3cc4c(cc3OC)N(C)[C@H]3[C@@](O)(C(=O)OC)[C@H](OC(C)=O)[C@]5(CC)C=CCN6CC[C@]43[C@@H]65)C2)C1,activity,[2],-2.58%
same,activity,[3],4.57%
CC(=O)N[C@@H](CS)C(=O)O,outcome,[1],inactive
same,Potency,[4],inactive
O=C(Nc1ccccc1-c1cn2c(CN3CCNCC3)csc2n1)c1cnc2ccccc2n1,activity,[2],-43.9%
same,activity,[3],-31.7%
CC1(C)CCC(CN2CCN(c3ccc(C(=O)NS(=O)(=O)c4ccc(NCC5CCOCC5)c([N+](=O)[O-])c4)c(Oc4cnc5[nH]ccc5c4)c3)CC2)=C(c2ccc(Cl)cc2)C1,activity,[2],-11.4%
same,activity,[3],-21.8%
CCS(=O)(=O)N1CC(CC#N)(n2cc(-c3ncnc4[nH]ccc34)cn2)C1,outcome,[1],inactive
CCc1ccc(C=C2SC(=S)NC2=O)cc1,activity,[2],-15.7%
same,activity,[3],-1.21%
CCCCCN(C)CCC(O)(P(=O)(O)O)P(=O)(O)O,"activity change, negative = cytotoxicity",[1],-3.04% [at 3.71 µM] (inactive)
COc1ccc(-c2nc(N3CCOCC3)c3sc(CN(C)c4ncc(C(=O)NO)cn4)cc3n2)cn1,Potency,[5],14.5 µM (active)
CN1CCN(CCOc2cc(OC3CCOCC3)c3c(Nc4c(Cl)ccc5c4OCO5)ncnc3c2)CC1,activity,[2],-34.6%
same,activity,[3],-10.6%
same,outcome,[1],inactive
CC(=O)CCCCn1c(=O)c2c(ncn2C)n(C)c1=O,outcome,[1],inactive
same,Potency,[4],inactive
Cc1cccc(Nc2nc(-c3ccncc3)cs2)c1,activity,[2],-73.8%
same,activity,[3],-88.3%
C[C@H](NC(=O)C(=O)Nc1ccccc1C(C)(C)C)C(=O)N[C@@H](CC(=O)O)C(=O)COc1c(F)c(F)cc(F)c1F,"activity change, negative = cytotoxicity",[1],-18.7% [at 8.35 µM] (inactive)
O=C1NC(=O)C(c2ccccc2)(c2ccccc2)N1,outcome,[1],inactive
same,Potency,[4],inactive
COc1cc(O)c2c(c1)C(=O)c1cc(C)cc(O)c1C2=O,Potency,[6],inactive
O=c1c(-c2ccc(O)cc2)coc2cc(O[C@@H]3O[C@H](CO)[C@H](O)[C@H](O)[C@H]3O)ccc12,Potency,[6],10 µM (active)
